The entries come from a sample that favours hits as a whole.
HT1080 IDH1KD tx: qHTS for induction of synthetic lethality in tumor cells producing 2HG: qHTS for the HT-1080-IDH1KD cell line; HT-1080 IDH1 knockdown viability, ATP luminescence, 48 h; Potency, µM (titrated, usually from 46.1 µM), without a hit: at the top dose activity, negative = toxicity, most hits filed as cytotoxic; hit rate 2% among 360,000;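 further: potency means the concentration at half of the fitted maximal effect; 0% = DMSO wells and -100% = cell-free medium wells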
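HT-1080-IDH1KD cells (IDH1 knocked down), 750/well in RPMI with 5% FBS, treated with compound 48 h at 37 degrees C. Viability by CellTiter-Glo luminescence, normalised to DMSO and no-cell wells; concentration-response curves classed.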
TDP1 cell noCPT: qHTS for Inhibitors of human tyrosyl-DNA phosphodiesterase 1 (TDP1): qHTS in cells in absence of CPT. DT40 Tdp1-/- hTDP1 cells, no CPT, ATP luminescence, 48 h. Potency, µM (series often up to 46.2 µM), without a hit: at the top dose activity change, negative = growth inhibition, most hits filed as inhibitors. hit rate 15% among 420,000; further: potency means the concentration at half of the fitted maximal effect; nearly all actives have a fitted effect of over 55% in size
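Seeded 400 DT40-hTDP1 cells/well (vehicle DMSO, no 20 nM CPT); pinned compounds; ≥48 hr at 37 °C; CellTiter-Glo luminescence as viability measure.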
HT1080NT lethal: qHTS for induction of synthetic lethality in tumor cells producing 2HG: qHTS for the HT-1080-NT fibrosarcoma cell line. HT-1080-NT fibrosarcoma viability, CellTiter-Glo ATP luminescence, 48 h. Potency, µM (titrated, usually from 46.1 µM), for the others: at the top dose activity, negative = less viability, usual class: cytotoxic. hit rate 1.6% among 360,000. AID 686970, 2013;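 further: NT is the 2HG producing partner of a matched IDH1 knockdown line; potency means the concentration at half of the fitted maximal effect; 0% = DMSO-treated cells and -100% = media-only wells without cells; nearly all actives have a fitted effect of over 55% in size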
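Read-out is CellTiter-Glo luminescence after 10 minutes at room temperature, following 48 hours' compound treatment of HT-1080-NT cells (750 cells/well, RPMI, 5% FBS, 37 degrees C).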
ALOX12 inh: Primary qHTS assay for inhibitors of human arachidonate 12S-lipoxygenase (ALOX12): Round 2; hit rate 1.1% among 580,000; Polyunsaturated fatty acid lipoxygenase ALOX12 (Homo sapiens), P18054; AID 1671190, 2021; purified 12hLO, xylenol orange hydroperoxide absorbance; Potency, µM (top dose mostly 108 µM), for the others: top-dose activity change, negative = inhibition, most hits filed as inhibitors; further: potency means the concentration at half of the fitted maximal effect
Target sequence (P18054 whole entry, looked up): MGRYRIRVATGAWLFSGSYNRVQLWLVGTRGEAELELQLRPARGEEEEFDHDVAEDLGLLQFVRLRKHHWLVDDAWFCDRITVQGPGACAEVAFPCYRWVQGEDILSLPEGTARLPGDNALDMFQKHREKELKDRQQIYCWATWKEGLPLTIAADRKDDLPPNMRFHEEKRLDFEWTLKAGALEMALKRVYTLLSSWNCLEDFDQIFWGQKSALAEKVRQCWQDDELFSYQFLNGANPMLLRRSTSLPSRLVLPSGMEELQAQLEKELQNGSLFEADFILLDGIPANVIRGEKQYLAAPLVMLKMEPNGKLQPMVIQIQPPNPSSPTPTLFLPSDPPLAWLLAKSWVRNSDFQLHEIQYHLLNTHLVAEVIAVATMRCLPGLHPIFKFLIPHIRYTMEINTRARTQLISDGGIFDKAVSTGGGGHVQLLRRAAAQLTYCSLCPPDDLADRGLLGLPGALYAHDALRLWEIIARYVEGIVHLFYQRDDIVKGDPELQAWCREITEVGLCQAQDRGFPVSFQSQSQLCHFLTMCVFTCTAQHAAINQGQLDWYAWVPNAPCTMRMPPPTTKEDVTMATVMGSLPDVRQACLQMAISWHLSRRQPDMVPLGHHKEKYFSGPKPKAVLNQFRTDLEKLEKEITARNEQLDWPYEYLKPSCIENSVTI
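Purified human 12hLO at 150 nM in 25 mM Hepes, 0.01% Triton X-100, pH 7.0, preincubated 15 min at room temperature with compound. Reaction started with 40 uM arachidonic acid, 30 min at room temperature. Hydroperoxide measured by Fe-xylenol orange, 573/405 nm absorbance ratio.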
TDP1 cell CPT: qHTS for Inhibitors of human tyrosyl-DNA phosphodiesterase 1 (TDP1): qHTS in cells in presence of CPT. Potency, µM (doses to about 46.2 µM), for the others: top-dose activity change, negative = growth inhibition, most hits filed as inhibitors. chicken DT40 Tdp1-/-;hTDP1 cells + 20 nM CPT, ATP luminescence, 48 h. hit rate 12% among 420,000; further: potency means the concentration at half of the fitted maximal effect; nearly all actives have a fitted effect of over 55% in size
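Chicken DT40 Tdp1-/- cells complemented with human TDP1, 400 cells/well, exposed to compounds plus 20 nM camptothecin for at least 48 h at 37 C; viability read as ATP content by CellTiter-Glo luminescence.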
IL1B secr inh: qHTS for Inhibitors of Inflammasome Signaling: IL-1-beta AlphaLISA Primary Screen; activity change, % at 57.5 µM; hit rate 4.7% among 360,000; THP-1 LPS/ATP IL-1B secretion, AlphaLISA, 16 h; stronger effect = lower value; in the data active means activity change below about -50%; inconclusive means mostly about -30% to -49%
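Secreted IL-1B measured by AlphaLISA bead assay after 16 h compound exposure of THP-1 cells; compounds (final up to 57.5 uM) added 1 h before LPS (250 ng/mL) and ATP (1.25 mM) stimulation; lower signal means less secretion.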
* marks the source's active call; other numbers are inactive results; ? = inconclusive; · = no result shown. Unless noted, the call rests on the fitted dose curve; in most records, active means well fitted curve in the direction sought with a large enough effect; inconclusive means small, poorly fitted or top-dose-only effect, or another doubt; inactive means no such curve, though single readings can be large; an effect the other way counts as inactive or inconclusive. Unless noted, on the % scale 0 is the no-effect control and ±100 the full control effect.

SMILES | HT1080 IDH1KD tx | TDP1 cell noCPT | HT1080NT lethal | ALOX12 inh | TDP1 cell CPT | IL1B secr inh
COc1cc(OC)cc(C(=O)NCCc2csc(-c3ccc(C(F)(F)F)cc3)n2)c1 | · | 18µM* | · | 0% | ? | ·
OC(c1ccccc1)c1ncc(-c2ccc(Cl)cc2)[nH]1 (stereo unspecified) | 0% | -10% | 21% | 2% | -3% | 19
O=C(c1cn(Cc2ccccc2)nc1-c1ccc(Cl)cc1)N1CCN(c2ccccn2)CC1 | -1% | ? | -13% | 25% | ? | -11
Cc1csc(NC(=O)CCc2ccc(S(N)(=O)=O)cc2)n1 | · | · | · | -3% | · | ·
COC(=O)[C@]1(CC(C)C)N[C@H](c2ccc(-c3ccc4c(c3)OCO4)cc2)[C@@H]2C(=O)N(C)C(=O)[C@@H]21 | 8% | ? | 21% | -31% | ? | 21
O=C(OCc1cc(-c2ccccc2)on1)c1cccc(C(F)(F)F)c1 | · | · | · | -6% | · | ·
CN(C)Cc1nc2c(c(=O)[nH]1)C1(CCCCC1)Cc1ccccc1-2 | 0% | 23µM* | -14% | 21% | 18µM* | -8
COc1ccc(-c2noc(N3CCN(c4ccc(Cl)cc4)CC3)n2)cc1OC | · | 7% | · | -27% | -10% | ·
CC(=O)N1C[C@H]2CON(C)[C@H]2C[C@H]1c1cccc(-c2cc(Cl)cc(Cl)c2)c1 | -7% | 23µM* | -12% | -6% | ? | -23
COc1cccc2cc(-c3nnc(Nc4ccccc4C)s3)c(=O)oc12 | · | 8.2µM* | · | 8% | ? | ·
COc1ccc(CCC(=O)Nc2cc(Cl)ccc2N2CCN(C)CC2)cc1 | -25% | ? | -18% | -13% | ? | ?
COc1ccc(OC)c(Nc2c3ccccc3nc3ccccc23)c1 | 4.6µM* | 6.5µM* | 5.8µM* | ? | 5.2µM* | -84*
Oc1ccc(Br)cc1CNc1cnc2ccccc2c1 | -17% | ? | -13% | -95% | ? | -2
CC(C)C[C@H]1CN([C@@H](Cc2ccc(O)cc2)CN2CCC[C@@H]2CN2C(=O)C(=O)NC[C@@H]2Cc2ccccc2)C(=O)C(=O)N1CC1CCCCCC1 | ? | ? | ? | -8% | ? | ?
Cn1ncc2c(NCCc3ccccc3)nc(Cl)nc21 | -22% | 21µM* | -10% | 0% | 23µM* | -9
Cc1ccc(C(=O)COc2ccccc2N2C(=O)c3ccccc3C2=O)cc1 | 16% | 2% | -2% | -10% | 6% | 22
O=C(N/N=C/c1ccccc1[N+](=O)[O-])c1ccc2nc[nH]c2c1 | 16% | -14% | 6% | 0% | 1% | -16
COc1ccc2c(c1)OC(=O)CC2c1cc(OC)c(OC)c(OC)c1 (stereo unspecified) | 15µM* | ? | ? | -3% | ? | 79
O=C(NCCc1ccccc1)N1CCCC(Cn2cnc3cccnc32)C1 (stereo unspecified) | · | · | · | 8% | · | ·
CCOc1ccc(-c2csc(Cn3c(CN4CCN(C)CC4)nc4ccccc4c3=O)n2)cc1 | -18% | 8.2µM* | -2% | ? | 7.3µM* | -75*
O=[N+]([O-])c1cnccc1-n1nnc2ccccc21 | ? | 18µM* | ? | 1% | 16µM* | -116*
CC(C)(C)c1ccc(C2CC2C(=O)N/N=C\c2cc3ccccc3nc2Cl)cc1 (stereo unspecified) | 4% | 16µM* | 9% | -7% | ? | 8
